The experiment has as its system VDR homodimer (NR concentration 270 nM). Description: PBM binding z-score (relative to random genomic background probes); higher = stronger binding; sequences stand for … in GC…GCGATTGACAGCGTAGAATGAAGG
An outline of the steps:
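Custom Agilent 4×180K protein-binding microarrays carried double-stranded probes. Their 34-nt variable regions held direct-repeat seeds, single-nucleotide variants, half-site ablations and random human genomic background sequences. Arrays were incubated 1 h with ligand-free nuclear receptor dimers in PBS pH 7.4, 2% milk, 0.02% Triton X-100, 1 mM DTT, 0.2 mg/mL BSA and 0.4 mg/ml salmon testes DNA. Antibodies against each partner (one per run) detected binding, and scanned fluorescence was regression-normalized. Binding z-scores use random background probes as reference.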
Turning to GCGACTAGGGCATCAGCAGGTTACCATAACTTAA, the PBM binding z-score is -0.299. Then GATACAGTGTCAAGGCCAGAGTACGCGTATTGAT, with 0.431. The value for GCGACTGGGGCATCAGCAGGTTTCCATAACTTAA was 0.168. Then CCGACTGGGGCATAAGGTTACCCTAAGCCAGCCC, with -0.217; and AATACAGGGTCATCGTAGGCCAGCGTACGCACAG, with 3.03; and GCGACTGGGGCATCAGCAGATTACCATAACTTAA, with -0.431. As for GGACCGAGGGCAAAGTTGATAGCATCTGTCGACG, the PBM binding z-score came to 1.07.

In turn, CGGACTAGGTCATTGACAGGACAGTGAATAGTAA returned a PBM binding z-score of 1.23. Consider CGTCAAAGTTTAACTAAGGTAACGTAAAGCACGC, for which the PBM binding z-score was determined as 0.79. The value for ATATGTAGGTTAGCTGGGGTCATACAGACTAGGC was 4.09; that for GCGGCTAGGTCAACTGATGGTCAGCTAAAGCTCG was -0.00796; that for CAGCCTAGGTCATGGCCAGTATAGGAGGAACGTT was 0.197. For the sequence CCTAGTTGGTCAAGGCCACACACGCTATAGGTAC, the PBM binding z-score worked out at 0.836. Then CCTTACGGGTCAACGTTATAGCACGGGTGGTACG, with 0.692. For TCTTGTAGATCAAACAGGTTAAGAAAGCCTGAGT, the PBM binding z-score stood at 0.0762. Then CCTAGTTGGTCAGGAGGTCACACTCCGGATATGA, with 2.5; and TCTAGCAGGCGAGAGGGTCACTCAAGAGGTACGG, with 0.103. On to CGAACGAGGGCATGAGTTGATAGCGAATGCCGAT, for which the PBM binding z-score stood at 1.5. Then TCATATAGGTAAAAGGTGAAAGTAGGTGTGGTAA, with 0.549.

For ACAGACAGGTGAGTGAAGGTAGCTCAGCTGGACG, the PBM binding z-score is -0.688. In turn, CAAACTAGGTCACAGAGGTCAAAGACCGTGCGTA returned a PBM binding z-score of 6.4. The value for TGTCAAAGTTCAAAGGTAACGGAAGTATCCACAC was 4.06; that for CATTACGGGTCACGAGGTTATAGCACGACGAGCG was 2.52. Then ATCTCTAGGTAAAGTTCAGTTAAAGATCGATAGA, with 2.04. Then CCTACGGGGCCATTCAGAGGTCATTGATCATATG, with 4.91. Take AGAATGAGGTTAATATCAGGGAAACAGAATACAT: the PBM binding z-score worked out at 0.82. The value for CCGACTGGGCCAAGGTCATTGATCAGTCAAAGCA was 3.33. Then CCTCAGAGGACAGAAGGTCAGAGCTGTCCGCTTT, with 0.12; and CGAACTAGGTCATCCAGGAAAGTGAATACATTGA, with 1.12; and ACTATTAGTTGAGACGAGTGCAACCGATAGGTTG, with 1.49. Turning to GCTTACGGGTCAAAGGTTATAGCGTGAATAGAAT, the PBM binding z-score is 1.44.

As to ACTATTAGTTGACTTAGGGCAACCGGTACGACGC, the PBM binding z-score was 0.456. Then AGATTGAGGTTATACGTAGATCAGGGAAGAAAGT, with 0.908; and CCTACTAGGTCAATGGTCAGCTAAAGCAGCTCGC, with 0.437. For ATCTGTAGGTAACAAGTTCAGTGAAAGAGAGGAC, the PBM binding z-score came to 2.46. In the case of CAAACTAGGTCAACAGGTCAAAGTCCGCTTCCCG, the PBM binding z-score came to 2.78. In turn, TCTCGGAGGACACGAAAGGTTAGAGCTCGACATC yielded a PBM binding z-score of 0.0953.

GCTTGTATATCAAGGTTAAGAAAGACTAAGCTAA returned a PBM binding z-score of -0.0299. The value for TCCGCTAGGTCAACGATGGTCAGCTAATCTGCTA was -0.0724; that for CCTATGAGTTGACCATAAGGGCAACCGAAGCTCG was 0.847.

The record behind these values is the supplement of paper PMC6555819.
